Results filed as inconclusive are left out. Active and inactive are the calls of the source. Calls come from the whole dose curve.
experiment: A High-Content qHTS Against Drug Library for the Identification of Small Molecules that Inhibit DYT1 Early Onset Primary Dystonia-Associated Cell Pathology (AID 1645839); settings: HEK293 Flp-In EGFP-delE TorsinA, punctate imaging, 48 h; series mostly up to 46.1 µM; % pathology change, negative = correction: at the top concentration
In short: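 Cells were seeded and left for 24 h, then dosed with compound alongside tetracycline induction of mutant EGFP-TorsinA. They were incubated for 48 h, fixed in 4% paraformaldehyde, permeabilized and imaged for mislocalization (%pathology) and cell count.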

SMILES | % pathology change, negative = correction
COc1c(N2CCNC(C)C2)c(F)cc2c(=O)c(C(=O)O)cn(C3CC3)c12 (centres undefined) | 1.4% (inactive)
Cc1onc(-c2ccccc2Cl)c1C(=O)N[C@@H]1C(=O)N2[C@@H]1SC(C)(C)[C@@H]2C(=O)O | 5.15% (inactive)
C[C@]12C=CC(=O)C=C1CC[C@@H]1[C@@H]2C(=O)C[C@@]2(C)[C@H]1CC[C@]2(O)C(=O)CO | 0.618% (inactive)
CO[C@@H]1[C@@H](OC(N)=O)[C@@H](O)[C@H](Oc2ccc3c(O)c(NC(=O)c4ccc(O)c(CC=C(C)C)c4)c(=O)oc3c2C)OC1(C)C | -4.22% (inactive)
CC(C)Cn1cnc2c(N)nc3ccccc3c21 | -20.9% [at 19.1 µM] (inactive)
CC1=NN(c2ccccc2)C(=O)C1 | -0.808% (inactive)
CC(C)OC(=O)C(C(=O)OC(C)C)=C1SC=CS1 | 7.08% (inactive)
Cc1cccc(N(C)C(=S)Oc2ccc3ccccc3c2)c1 | 0.772% (inactive)
CCN(C)C(=O)Oc1cccc([C@H](C)N(C)C)c1 | -16.3% (inactive)
S=P(N1CC1)(N1CC1)N1CC1 | -22% [at 104 µM] (inactive)
CC[C@H](C)C(=O)O[C@H]1C[C@@H](C)C=C2C=C[C@H](C)[C@H](CC[C@@H]3C[C@@H](O)CC(=O)O3)[C@H]21 | -12.6% (inactive)
CCn1cc(C(=O)O)c(=O)c2cc(F)c(N3CCNCC3)nc21 | 9.95% (inactive)
CC(C)(Sc1cc(C(C)(C)C)c(O)c(C(C)(C)C)c1)Sc1cc(C(C)(C)C)c(O)c(C(C)(C)C)c1 | 8.88% (inactive)
CNS(=O)(=O)CCc1ccc2[nH]cc(C3CCN(C)CC3)c2c1 | 6.85% (inactive)

From PubChem BioAssay (NCATS)
